Assay results reported in the supplement of paper PMC6555819.

How the values were obtained:
Test in all cases: PBM binding z-score (relative to random genomic background probes); higher = stronger binding; sequences stand for … in GC…GCGATTGACAGCGTAGAATGAAGG
[1] = tested on: FXR:RXRa (NR concentration 270 nM, RXRa partner concentration 90 nM)
In short: (§1)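 On custom Agilent 4×180K arrays, double-stranded probes with 34-nt variable regions carried direct-repeat seeds, single-nucleotide variants, half-site ablations or random human genomic background. Ligand-free nuclear receptor dimers were applied for 1 h, and binding was read with antibodies against each partner (one per run). Binding z-scores come from regression-normalized fluorescence, with the random background probes as reference.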

[2] = tested on: LXRa:RXRa (NR concentration 270 nM, RXRa partner concentration 90 nM)
In short: as §1

[3] = tested on: LXRa homodimer (NR concentration 270 nM)
In short: as §1

[4] = tested on: LXRb:RXRa (NR concentration 270 nM, RXRa partner concentration 90 nM)
In short: as §1

[5] = tested on: LXRb homodimer (NR concentration 270 nM)
In short: as §1

[6] = tested on: PPARa:RXRa (NR concentration 270 nM, RXRa partner concentration 90 nM)
In short: as §1

[7] = tested on: PPARg:RXRa (NR concentration 180 nM, RXRa partner concentration 90 nM)
In short: as §1

[8] = tested on: PPARg:RXRa 270nM:90nM, anti-RXR (NR concentration 270 nM, RXRa partner concentration 90 nM)
In short: as §1

[9] = tested on: PPARg:RXRa 30nM:10nM, anti-RXR (NR concentration 30 nM, RXRa partner concentration 10 nM)
In short: as §1

[10] = tested on: PPARg:RXRa 90nM:30nM, anti-RXR (NR concentration 90 nM, RXRa partner concentration 30 nM)
In short: as §1

[11] = tested on: PPARg:RXRa DBDmut IVT, anti-RXR (DBD mutation: RXRa K156A/R161A, NR concentration 270 nM, RXRa partner concentration 90 nM)
In short: as §1

[12] = tested on: PPARg:RXRa IVT, anti-PPARg (NR concentration 270 nM, RXRa partner concentration 90 nM)
In short: as §1

[13] = tested on: PPARg DBDmut:RXRa IVT, anti-PPARg (DBD mutation: PPARg1 K132A/R137A, NR concentration 270 nM, RXRa partner concentration 90 nM)
In short: as §1

[14] = tested on: PPARg DBDmut IVT, anti-PPARg (DBD mutation: PPARg1 K132A/R137A, NR concentration 270 nM)
In short: as §1

[15] = tested on: PPARg homodimer (NR concentration 180 nM)
In short: as §1

[16] = tested on: PXR:RXRa (NR concentration 270 nM, RXRa partner concentration 90 nM)
In short: as §1

[17] = tested on: PXR homodimer (NR concentration 270 nM)
In short: as §1

[18] = tested on: RARa:RXR (NR concentration 270 nM, RXRa partner concentration 90 nM)
In short: as §1

[19] = tested on: RARa homodimer (NR concentration 270 nM)
In short: as §1

[20] = tested on: RARb:RXRa (NR concentration 270 nM, RXRa partner concentration 90 nM)
In short: as §1

Sequence | PBM binding z-score [1] | PBM binding z-score [2] | PBM binding z-score [3] | PBM binding z-score [4] | PBM binding z-score [5] | PBM binding z-score [6] | PBM binding z-score [7] | PBM binding z-score [8] | PBM binding z-score [9] | PBM binding z-score [10] | PBM binding z-score [11] | PBM binding z-score [12] | PBM binding z-score [13] | PBM binding z-score [14] | PBM binding z-score [15] | PBM binding z-score [16] | PBM binding z-score [17] | PBM binding z-score [18] | PBM binding z-score [19] | PBM binding z-score [20]
TCATATAGGTAAATGCTAGGTGAAAGTACGATCT | 1.24 | 0.992 | 0.296 | 0.731 | 0.0256 | 1.6 | 1.69 | 2.52 | 3.66 | 3.19 | 3.93 | 3.03 | 1.24 | 1.57 | 0.891 | 0.968 | 0.678 | 1.38 | 1.13 | 0.64
CAAACTATGTCACGAAAGGTCAAAGTCGAATGAC | 5.77 | 6.78 | 6.81 | 6.18 | 2.79 | 6.44 | 6.17 | 5.88 | 3.01 | 4.94 | 5.09 | 5.93 | 3 | 0.957 | 3.47 | 6.07 | 2.12 | 6.01 | 2.87 | 4.92
CCGACTGGGGCAAAGGTGACCATACTCAGTACGA | 0.275 | 0.171 | -0.478 | 0.634 | -1.65 | 4.77 | 10.3 | 8.5 | 8.35 | 9.3 | 5.54 | 5.24 | 0.207 | -0.959 | 1.34 | 0.701 | -0.655 | 1.65 | -0.317 | 1.62
TAGCCTAGGTCTGATCGGGCCAGTATACGCTATA | -0.28 | -0.943 | -0.639 | -0.94 | -1.01 | -0.144 | 0.0558 | -0.669 | -0.329 | -0.45 | -0.797 | -0.522 | -0.763 | -0.994 | -0.906 | -0.673 | -1.05 | -0.33 | -1.47 | -0.362
TCTTGTAGATCAATAGAGGTTACGAAAGTGCGCT | 1.11 | 3.47 | 0.474 | 2.05 | 0.24 | 2.12 | 0.4 | 1.79 | 2.79 | 2.24 | 1.83 | 1.63 | 0.944 | 0.638 | 0.416 | 3.21 | 0.389 | 2.22 | 0.489 | 1.24
TCTTGTAGATCAATAGAGGTTATGAAAGTGCGCT | 0.99 | 3.56 | 0.696 | 1.68 | 0.325 | 1.9 | 0.356 | 2.08 | 2.99 | 2.41 | 1.9 | 1.34 | 0.208 | 0.487 | 0.327 | 2.9 | 0.0755 | 2.04 | 0.403 | 1.02
CCTGATAGGTCAATGGTCAGCTAAAGCAGCTCGC | 5.01 | 3.98 | 0.776 | 2.92 | 0.415 | 4.48 | 4.56 | 4.96 | 2.53 | 4.35 | 3.36 | 3.31 | -0.515 | -0.301 | 2.74 | 2.07 | 0.0154 | 2.95 | 0.334 | 4.06
TCTAGCAGGCCAGAGGGTCAATCAAGAGGTACGG | 1.44 | 1.33 | -0.494 | 1.43 | -1.31 | 2.66 | 1.61 | 3.01 | 2.27 | 2.91 | 0.793 | 0.929 | -2.08 | -0.99 | 1.31 | 1.76 | -0.442 | 2.63 | -0.831 | 2.25
CATACAGGGTCAGCTCGGCCAGAGTAGGGACGGC | 4.13 | 2.91 | -0.117 | 2.06 | 0.463 | 3.97 | 2.99 | 2.64 | 0.565 | 1.72 | 0.771 | 2.11 | 1.08 | 0.134 | 0.989 | 2.02 | 0.0599 | 2.97 | 0.394 | 4
TCGATTAGGTTAGGGGCATTCAGAATGGCGTCGA | 0.719 | 0.542 | 0.0424 | 1.5 | 0.612 | 1.46 | 0.358 | 2.01 | 2.41 | 2.22 | 1.99 | 0.798 | -0.691 | 0.33 | 1.07 | 0.603 | 0.447 | 0.692 | 0.352 | 1.57
CCTAGTTGATCAGGAGGTCACACACCGGATATGA | 3.48 | 3.95 | 3.16 | 3.71 | 1 | 4.19 | 2.24 | 2.78 | 1.24 | 1.99 | 0.771 | 2.22 | 0.83 | 0.641 | 4.38 | 4.62 | 1.79 | 5.02 | 2.57 | 3.46
CGAACGAGGGCATGAGTTGATAACAAATGCCGAT | 0.424 | 0.218 | -0.205 | 0.254 | -0.653 | 1.44 | 1.53 | 1.35 | 0.389 | 0.841 | 2.8 | 1.8 | 0.105 | -0.206 | 0.149 | 0.497 | 0.164 | 0.612 | -0.168 | 1.83
ATCTCTAGGTAACAAGTTCACTGAAAGAGAGGAC | 1.15 | 1.44 | 1.22 | 1.56 | 0.913 | 2.74 | 2.49 | 2.9 | 1.37 | 2.56 | 3.4 | 3.15 | 1.22 | 1.68 | 1.6 | 2.83 | 2.82 | 2.02 | 0.943 | 2.18
AGTCAAAGATCAGGACGAGGTAACGTAAAGCACG | 0.107 | -0.519 | -0.426 | -0.362 | -0.522 | 0.273 | 1.18 | 0.619 | 0.0734 | 0.677 | -0.64 | 0.122 | 0.0525 | 0.169 | -0.153 | -0.236 | -0.419 | 0.336 | 0.445 | 0.247
